A selection: hits, their analogues and other compounds. The true share with any hit is near 11%.
HP1b chromo inh = HTS for Inhibitors of HP1-beta Chromodomain Interactions with Methylated Histone Tails. AlphaScreen HP1-beta / biotin-H3K9me3 peptide binding. Potency, µM (titrated, usually from 114 µM), for inactives: at the highest dose activity change, negative = inhibition, actives largely listed as inhibitors. 390,000 tested, 0.56% active. AID 540317, 2011; further: nearly all actives have a fitted effect of over 70% in size
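AlphaScreen: HP1-beta (50 nM) preformed 30 min with biotin-H3(1-18)K9me3 peptide (50 nM) in PBS pH 7.4, 0.01% Tween-20. Compound added for 30 min at RT, then streptavidin donor/nickel chelate acceptor beads (10 ug/mL) for 30 min.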
JMJD2A Tudor inh = qHTS Assay for Inhibitors of JMJD2A-Tudor Domain. AlphaScreen JMJD2A-Tudor / H3K4me3 peptide binding. Lysine-specific demethylase 4A (Homo sapiens), O75164. Potency, µM (top dose mostly 114 µM), for inactives: top-dose activity change, negative = inhibition, most hits filed as inhibitors. 390,000 tested, 4.4% active; further: on the % scale 0 is the no-effect control and ±100 the full control effect; nearly all actives have a fitted effect of over 50% in size
VDR inhibitor = Inhibitors of the vitamin D receptor (VDR): qHTS. Vitamin D3 receptor (Homo sapiens), P11473. VDR-SRC2-3 peptide fluorescence polarization, 2 h. Potency, µM, inactives show max response, negative = inhibition, most hits filed as inhibitors. 400,000 tested, 0.93% active. AID 504847, 2011; further: on the % scale 0 is the no-effect control and ±100 the full control effect
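VDR–SRC2-3 interaction, FP format. Cmpds 23 nl via pintool, brief spin, 2 h ambient incubation.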
G9a block = qHTS Assay for Inhibitors of Histone Lysine Methyltransferase G9a; G9a H3K9 monomethylation, AlphaScreen, 2 h; 350,000 tested, 8.8% active; Potency, µM (titrated, usually from 102 µM), inactives show at the top dose activity, negative = inhibition, hits mostly inhibitors; further: on the % scale 0 is the no-effect control and ±100 the full control effect; nearly all actives have a fitted effect of over 75% in size
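Chemiluminescent proximity detection of H3K9 monomethylation, read after 10 min bead incubation in the dark. Reaction: 20 nM G9a, 500 nM biotin-H3K9 peptide, 20 uM SAM cofactor, 2 h, room temperature, following 15 min enzyme-compound preincubation.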
PLK1 PBD inh = qHTS for Inhibitors of PLK1-PDB (polo-like kinase 1 - polo-box domain): Primary Screen; 360,000 tested, 2.8% active; AID 720504, 2013; Potency, µM, for inactives: max response, negative = inhibition, actives largely listed as inhibitors; Plk1 PBD binding of FITC phosphopeptide, fluorescence polarization; Serine/threonine-protein kinase PLK1 (Homo sapiens), P53350; further: series mostly up to about 57 µM; on the % scale 0 is the no-effect control and ±100 the full control effect; nearly all actives have a fitted effect of over 65% in size
BAZ2B block = qHTS Assay for Inhibitors of BAZ2B; AlphaScreen BAZ2B-H3K14Ac peptide displacement; Potency, µM (doses to about 114 µM), for inactives: top-dose activity change, negative = inhibition, hits mostly inhibitors; 360,000 tested, 4.4% active; further: on the % scale 0 is the no-effect control and ±100 the full control effect; nearly all actives have a fitted effect of over 60% in size
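AlphaScreen luminescence quantifies BAZ2B engagement of H3K14Ac peptide; the protein and biotinylated peptide are both at 50 nM final, buffer PBS pH 7.4 with 0.01% Tween-20, all steps at room temperature.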
Numbers without * were called inactive; ? = inconclusive; . = not tested or not shown; [ ] = another dose, or the depositor's remark. The call rests on the fitted dose curve; in most records, active means well fitted curve in the direction sought with a large enough effect; inconclusive means small, poorly fitted or top-dose-only effect, or another doubt; inactive means no such curve, though single readings can be large; an effect the other way counts as inactive or inconclusive. Potency means the concentration at half of the fitted maximal effect.

SMILES	HP1b chromo inh	JMJD2A Tudor inh	VDR inhibitor	G9a block	PLK1 PBD inh	BAZ2B block
Cc1occc1-c1nnc(-c2cc([N+](=O)[O-])cc([N+](=O)[O-])c2)o1	-5%	-34%	-5%	32µM*	-8%	?
CCN1CCN(c2nc3c(C)cccn3c(=O)c2/C=C(\C#N)S(=O)(=O)c2ccc(Cl)cc2)CC1	?	?	-9%	32µM*	13%	?
O=C1CSC(=S)N1/N=C/c1c(F)cccc1F	-39%	?	-2%	50µM*	?	-20%
COc1cccc(N2CCN(c3ncnc4c3c(-c3ccccc3)cn4-c3ccc(F)cc3)CC2)c1	16%	-29%	-7%	-3%[59 µM]	.	-3%
COc1cc(-c2nc(CN3CCN(c4ncccn4)CC3)c(C)o2)ccc1F	21%	-14%[57.1 µM]	-15%	?	-1%	-31%
Cc1cccc(NC(=O)N2CCN(C(=O)c3nsc4ccccc34)CC2)c1C	13%[57 µM]	-16%	13%	6%[59 µM]	.	4%
CCN(CC)CCCn1c2c(c(SCC(=O)Nc3cccc4ccccc34)nc1=O)CCC2	13%	-17%	-7%	40µM*	1%	12%
NC(=O)c1ccc([N+](=O)[O-])cc1SCc1ccccc1	17%	-29%	11%	40µM*	-22%	?
COc1ccc(OCCC(=O)Nc2cc3c(cc2C(=O)O)OCCCO3)cc1	8%	-14%	-14%	-32%	-6%	-1%
CSc1nnc(N2C(=O)C(O)=C(C(=O)c3ccco3)C2c2ccc(F)cc2)s1 (stereo unspecified)	39%	-3%	3%	22µM*	-18%	?
CCCn1c(SCC(=O)c2ccc3c(c2)OCCO3)n[nH]c1=O	45%	-7%[57.1 µM]	-12%	11%	-16%	.
Cc1cc(NC(=O)CCc2nc3cccnc3n2-c2ccccc2)ccc1Br	10%	-26%	-5%	?	.	-29%
C#CCOCCOCCOCCNc1nc(N2CCOCC2)nc(N2CCN(C(=O)[C@H](CCCCN)n3cc([C@@H](N)CC(C)C)nn3)CC2)n1	48%	-26%	-10%	?	-16%	-37%
CCn1c(SCC(=O)Nc2ccc(N(C)C)cc2)nnc1-c1ccco1	25%	-6%	9%	40µM*	-7%	-36%
CCC(CC)C(=O)Nc1cccc(/C(C)=N/NC(=O)c2ccccc2Cl)c1	-16%	-12%[11.4 µM]	8%	-1%[12.7 µM]	27µM*	-2%
COc1cccc(C2=CC(c3ccccc3F)n3ncc(C(=O)Nc4ccc(F)cc4)c3N2)c1 (stereo unspecified)	-10%	?	3%	?	.	-25%[57.1 µM]
O=C(NC(=S)NNC(=O)c1ccccc1O)c1ccccc1	6%	32µM*	4%	32µM*	-15%	?
COc1ccc(NC(=O)CN(C)C(=O)c2cccc(-n3cccc3)c2)cc1	25µM*	22µM*	-2%	45µM*	?	11µM*
COc1ccc(-c2cc(C(F)(F)F)n3ncc(C(=O)NCC4CCCO4)c3n2)cc1 (stereo unspecified)	-12%	8%[11.4 µM]	-10%	-8%[59 µM]	7.5µM*	0%
Cc1cc(N2CCOCC2)nc2ccc(NC(=S)NC(C)C)cc12	27%	-1%	2%	71µM*	-10%	-11%
CCCCOc1ccc(CC2CCC(=O)NC2=O)cc1 (stereo unspecified)	17%	-10%	-5%	15%	0%	-9%
CCCOc1ccc(NC(=O)OC2CCN(C)CC2)cc1	36%	-8%	-12%	?	-4%	0%
Cc1ccc(C(C2C(=O)CC(C)(C)CC2=O)C2C(=O)CC(C)(C)CC2=O)s1	14%	-32%	40µM*	45µM*	2.7µM*	?
COCCn1nnnc1CN1CCC(C)CC1	88%	-14%	-15%	9%[59 µM]	-15%	12%
COc1cc(C(=O)O)ccc1Cl	72%	-10%[11.4 µM]	10%	?	-2%	-33%

Screening results: PubChem, National Center for Advancing Translational Sciences (NCATS)
